Measurements as given in PubChem BioAssay.
Calls of active or inactive are those of the source.

Legend:
[1] = A549 cell viability effects, profiling panel, calcein-AM fluorescence, 48 h, basal (AID 1162); details: higher = more signal
[2] = adipocyte viability effects, profiling panel, cell-based, 3T3-L1 adipocytes, calcein-AM fluorescence, 48 h, basal (AID 1163); details: 3T3-L1 adipocytes viability, higher = more signal
[3] = HepG2 cell viability effects, profiling panel, calcein-AM fluorescence, 48 h, basal (AID 1164); details: higher = more signal
[4] = MM1S cell viability effects, profiling panel, calcein-AM fluorescence, 48 h, basal (AID 1165); details: higher = more signal;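 further: viability of MM1S multiple myeloma cells under basal unstimulated conditions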
[5] = basal RPMI8226 viability, no added stimulus, profiling panel, cell-based, calcein-AM fluorescence, 48 h, PK04 Diversity Set (AID 1166); details: RPMI8226 myeloma viability, higher = more signal;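 further: cells grown under basal conditions without added stimulus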
[6] = basal HepG2 mitochondrial membrane potential changes, profiling panel, cell-based, JC-1 fluorescence, 24 h, 100 nL compound (AID 1167); details: higher = more signal
[7] = basal 3T3-L1 adipocyte mitochondrial potential changes, profiling panel, cell-based, JC-1 fluorescence, 3T3-L1 adipocytes, 24 h, 100 nL compound (AID 1168); details: JC-1 mitochondrial fluorescence, higher = more signal, called active from +8 up or from −8 down
[8] = basal RPMI8226 mitochondrial membrane potential changes, profiling panel, cell-based, JC-1 fluorescence, 24 h, 100 nL compound (AID 1169); details: RPMI8226 myeloma, JC-1 mitochondrial potential fluorescence, higher = more signal
[9] = basal MM1S mitochondrial membrane potential changes, profiling panel, cell-based, JC-1 fluorescence, 24 h, 100 nL compound (AID 1170); details: higher = more signal
[10] = A549 lung cancer cell viability effects, profiling panel, resazurin fluorescence, 24 h, PK04 Diversity Set (AID 1171); details: higher = more signal, called active from +8 up or from −8 down
Further: test concentration not given here.

SMILES | z-score [1] | z-score [2] | z-score [3] | z-score [4] | z-score [5] | z-score [6] | z-score [7] | z-score [8] | z-score [9] | z-score [10]
CC[C@@H]1C=C(C(=O)O)[C@H](c2ccc(OC)cc2)N1S(=O)(=O)c1ccc(C)cc1 | -0.0984 | -0.32 | -0.183 | 0.107 | -0.23 | -0.955 | -0.687 (inactive) | -0.168 | -0.273 | -0.599 (inactive)
CO[C@H]1O[C@H](CO)[C@@H](OC(=O)Nc2ccc3c(c2)OCO3)[C@H](OC(=O)Nc2ccccc2-c2ccccc2)[C@H]1OC(=O)Nc1ccccc1-c1ccccc1 | -3.97 | 0.548 | -3.71 | -3.34 | -2.72 | 0.0319 | 2.04 (inactive) | -0.819 | -1.76 | -3.84 (inactive)
C=C(C)[C@@H]1CC=C(C(O)C2C=CC3C(=O)N(C)C(=O)C3N2Nc2ccc([N+](=O)[O-])cc2[N+](=O)[O-])CC1 (stereo not given in full) | -0.34 | -0.924 | -0.303 | -0.731 | -2.48 | -0.286 | -1.71 (inactive) | 0.553 | -0.755 | -0.375 (inactive)
COc1ccc([Si](C)(C)[C@H]2[C@H](CC(=O)N3Cc4ccccc4C[C@H]3CO)O[C@@]3(C(=O)N(c4ccccc4)c4ccccc43)[C@@H]2C)cc1 | -0.782 | 0.898 | -0.755 | -2.67 | -4.49 | 0.959 | -0.652 (inactive) | -1.1 | -0.81 | 0.698 (inactive)
COC(=O)[C@H](Cc1ccccc1)N1CC2=CCCC=C[C@@H]2[C@H]1[C@H](O)Cc1ccccc1 | -0.183 | -0.635 | 0.244 | -3.12 | -1.41 | -0.866 | -0.116 (inactive) | -1.16 | -0.746 | 0.705 (inactive)
COCCCNC(=O)[C@@]1(CCC(=O)OC(C)(C)C)COC(c2ccc(OCCCO)cc2)=N1 | -0.487 | 0.129 | -0.642 | -1.43 | -0.24 | 0.195 | -1.05 (inactive) | -0.438 | 0.012 | 2.45 (inactive)
CC(C)[Si](C#CCCc1ccccc1)(O[C@H](c1ccccc1)c1cn(Cc2ccccc2)nn1)C(C)C | -0.865 | 0.254 | -1.01 | -0.505 | -0.297 | 0.907 | -0.979 (inactive) | -0.631 | -1.08 | 1.43 (inactive)
O=C(NCc1ccc(F)cc1)[C@H]1C[C@H]2C(=O)N3CCC[C@H]3C(=O)N2[C@H]1c1ccc(O)cc1 | -0.965 | 0.625 | -0.647 | -0.896 | -0.625 | 0.552 | 0.811 (inactive) | 0.207 | -0.396 | -0.0909 (inactive)
CC(C)=CCCC=C(C)C(O)C1C=CC2C(=O)N(c3ccccc3)C(=O)C2N1Nc1ccc(C#N)cc1 (stereo not given) | 1.46 | 0.464 | 1.47 | -1.65 | -1.92 | -0.428 | -0.926 (inactive) | -0.483 | -1.29 | -1.18 (inactive)
Cc1ccc(S[C@]2(C(=O)NCc3ccccc3)CC(=O)N(Cc3ccccc3C(F)(F)F)[C@@H]2c2ccc(CO)cc2)cc1 | 0.653 | 0.269 | 1.73 | 0.0811 | 1.36 | 0.779 | 0.311 (inactive) | -0.0337 | -0.216 | -1.35 (inactive)
C=C(COC)C(=O)CC[C@@H](OC(C)=O)c1ccccc1OCCO | 0.177 | 1.37 | -0.601 | -3.28 | -1.75 | 0.143 | -0.22 (inactive) | -0.557 | -1.82 | 0.837 (inactive)
C=CCNC(=O)[C@H]1[C@@H]2C(=O)O[C@@H](c3ccccc3)[C@@H](c3ccccc3)N2[C@@H](c2ccc(OCCO)cc2)[C@]12C(=O)Nc1ccccc12 | 0.375 | 1.35 | -0.503 | 0.287 | -0.62 | -1.21 | -0.00331 (inactive) | -0.522 | -0.377 | 1.02 (inactive)
CO[C@H]1O[C@H](CO)[C@@H](OC(=O)Nc2ccccc2)[C@H](OC(=O)Nc2ccccc2)[C@H]1OC(=O)Nc1ccccc1 | -1.27 | 0.416 | -1.92 | -0.77 | -3.14 | 0.292 | 0.0293 (inactive) | -0.77 | -1.06 | -3.04 (inactive)
CC1CC/C=C\[C@H]2OC34C=CCN(c5ccc6ccccc6c5)C(=O)[C@H]3N(C(C)CO)C(=O)[C@@H]4C2C(=O)O1 (stereo not given in full) | -0.326 | -4.43 | 1.05 | 1.6 | -0.311 | 0.333 | 0.0486 (inactive) | 0.195 | -0.532 | -0.0299 (inactive)
COc1ccc([Si](C)(C)[C@@H]2[C@@H](CC(=O)N3CCC[C@H]3CO)O[C@]3(C(=O)N(Cc4cccc(N5CCCCC5=O)c4)c4ccccc43)[C@H]2C)cc1 | -0.158 | 0.403 | -1.35 | -2.81 | -4.25 | -2.13 | -0.191 (inactive) | -1.12 | -1.47 | -1.6 (inactive)
CO[C@H]1O[C@H](CO)[C@@H](OC(=O)Nc2ccccc2-c2ccccc2)[C@H](OC(=O)Nc2ccccc2)[C@H]1OC(=O)Nc1ccccc1 | -1.66 | 1.29 | -1.74 | -2.76 | -3.36 | -0.216 | 0.877 (inactive) | -0.747 | -0.558 | -3.34 (inactive)
CC(C)c1nc2cc(Br)ccc2c(=O)o1 | -0.374 | 0.124 | -1.32 | 0.345 | -0.262 | -0.0593 | 0.316 (inactive) | 0.593 | -0.259 | 0.0924 (inactive)
CN(C)CCCCNC(=O)[C@H]1C[C@H]2C(=O)NCC(=O)N2[C@H]1c1ccc(O)cc1 | -0.685 | 0.364 | -0.239 | 0.34 | -0.0681 | -0.253 | -0.324 (inactive) | 0.347 | -0.371 | 1.05 (inactive)
CCCCCC1=C2CNC(Cc3ccccc3)(C(=O)OC)C=C2C(C)C1=O (stereo not given) | -1.33 | 0.598 | -1.14 | -2.69 | -3.65 | 1.14 | -1.55 (inactive) | -0.608 | -0.32 | -0.605 (inactive)
CC1CC/C=C\[C@H]2OC34C=CCN(c5ccc(Cl)cc5)C(=O)[C@H]3N(CCCCCCO)C(=O)[C@]4(C)C2C(=O)O1 (stereo not given in full) | 0.943 | -3.94 | 0.606 | 1.88 | -0.368 | 0.232 | 0.115 (inactive) | 1.03 | -0.439 | 0.523 (inactive)
Cc1ccc(F)cc1S(=O)(=O)N[C@H]1CCN(Cc2ccc(OC(C)C)cc2)C1 | 0.376 | -0.535 | -0.7 | -1.4 | -1.93 | -0.809 | 0.416 (inactive) | 0.0436 | -1.41 | -0.477 (inactive)
